Data reported in PubChem BioAssay (NCATS).
Where “and” joins values, the source holds several entries; their conditions need not be identical. Identical values can stand only once. A number with no mark means an inactive call. Results filed as inconclusive are left out. Where a call stands in place of a potency, no number is given. Calls of active or inactive are those of the source. Unless noted, the call rests on the fitted dose curve; in most records, active means well fitted curve in the direction sought with a large enough effect; inconclusive means small, poorly fitted or top-dose-only effect, or another doubt; inactive means no such curve, though single readings can be large; an effect the other way counts as inactive or inconclusive.

Experiments:
[1] = Cell Viability - Mesenchymal (AID 546); conditions: mesenchymal cells viability, qHTS; activity change, negative = cytotoxicity: at 91.7 µM (top of the series);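 further: cells exposed to compound for 40 hours before reading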
Method in brief: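 CellTiter-Glo luminescence (intracellular ATP, 20 min room temperature) after 40 hr compound exposure at 37 °C of 1000 glomerulus-derived human kidney mesenchymal cells/well; AC50 values obtained by fitting qHTS concentration-response data to the Hill equation.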

[2] = Cellular Toxicity (caspase-3) HepG2 (AID 654); conditions: HepG2 caspase-3 activation, luminescence; series mostly up to 92.2 µM;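 further: cells exposed to compound for 16 hours before reading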
Method in brief: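 Luminescent Caspase-Glo 3/7 readout after 16 hr compound exposure of human hepatocellular carcinoma HepG2 cells at 37 °C; qHTS concentration-response, normalized DMSO = 0%, 100 uM tamoxifen = 100%; AC50 by standard Hill equation.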

[3] = Cellular Toxicity (caspase-3) Jurkat (AID 655); conditions: Jurkat caspase-3 activation, luminescence; series mostly up to 92.2 µM;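 further: cells exposed to compound for 16 h at 37 °C before reading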
Method in brief: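 5000 Jurkat cells/well; compound 16 hr, 37 °C; Caspase-Glo 3/7 added, 20 min RT; luminescence read. Norm: DMSO = 0%, tamoxifen 100 uM = 100%. AC50, Hill model.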

[4] = Cellular Toxicity (caspase-3) HUV-EC-C (AID 656); conditions: HUV-EC-C cells, caspase-3 activation (apoptosis), vehicle = 0, 100 µM tamoxifen = 100%; series mostly up to 92.2 µM
Method in brief: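 qHTS; HUV-EC-C, 1000 cells/well; 5 hr settle, 16 hr cmpd, 37°C; Caspase-Glo 3/7, 20 min RT; luminescence. Norm: DMSO = 0%, tamoxifen 100 uM = 100%. Hill-fit AC50.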

[5] = Cellular Toxicity (caspase-3) SHSY5Y (AID 657); conditions: SH-SY5Y caspase-3 activation, DMSO zero, 10 µM staurosporine = 100%; series mostly up to 91.7 µM;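 further: cells exposed to compound for 16 hours at 37 °C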
Method in brief: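 qHTS, SH-SY5Y, 1500 cells/well, 5 h pre-incubation 37 °C; compound 16 h 37 °C; Caspase-Glo 3/7 1 h RT; luminescence. Norm.: DMSO = 0, 10 uM staurosporine = 100%. Hill fit → AC50.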

[6] = Cellular Toxicity (caspase-3) BJ (AID 658); conditions: BJ fibroblasts, luminescence, normalized: DMSO 0%, staurosporine 100%; series mostly up to 91.7 µM;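 further: cells exposed to compound for 16 hours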
Method in brief: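 Caspase-Glo 3/7 luminescence, read 1 hr after reagent at room temperature, in normal BJ fibroblasts exposed 16 hours at 37 °C. AC50 values from Hill-equation concentration-response, scaled between DMSO basal and 10 uM staurosporine as 100%.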

[7] = Cellular Toxicity (caspase-3) MRC-5 (AID 659); conditions: MRC-5 cells, luminescence, normalized: DMSO 0%, 10 µM staurosporine 100%; series mostly up to 91.7 µM
Method in brief: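 Luminescent Caspase-Glo 3/7 read-out (1 h, room temperature) after a 16 h, 37 °C compound exposure of MRC-5 lung fibroblasts at 1500 cells/well. Concentration-response AC50 from Hill equation; 0% DMSO, 100% 10 uM staurosporine.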

[8] = Cellular Toxicity (caspase-3) SK-N-SH (AID 661); conditions: SK-N-SH caspase-3 activation, qHTS; series mostly up to 91.7 µM;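 further: cells exposed to compound for 16 hours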
Method in brief: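 Luminescent Caspase-Glo 3/7 read-out after 16 hr compound exposure of SK-N-SH neuroblastoma cells at 37 °C. Signal increase normalized to DMSO (basal) and 10 uM staurosporine (100%); AC50 from Hill equation fits of qHTS concentration-response data.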

[9] = Cellular Toxicity (caspase-3) H-4-II-E (AID 663); conditions: H-4-II-E rat hepatoma, scaled: DMSO 0%, 100 µM tamoxifen 100%; at 92.2 µM (top of the series);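 further: cells exposed to compound for 16 hr before readout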
Method in brief: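 Caspase 3/7 activation measured by luminescent aminoluciferin substrate cleavage after 16 hr compound treatment of H-4-II-E cells in complete medium. Increase normalized between DMSO (basal) and 100 uM tamoxifen (100%); Hill-equation AC50 from concentration-response.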

[10] = biological target: 3',5'-cyclic-AMP phosphodiesterase 4B (Homo sapiens) (UniProt Q07343); experiment: qHTS Assay for Inhibitors of PDE-IV (AID 607; active means well fitted activation curve with a large enough effect in the main read-out, with a control signal flat, not every such curve was filed as active); conditions: HEK293 ACTOne CNG channel cells, membrane potential fluorescence; series mostly up to 22.9 µM
3',5'-cyclic-AMP phosphodiesterase 4B (Homo sapiens), sequence (Q07343 whole entry, looked up): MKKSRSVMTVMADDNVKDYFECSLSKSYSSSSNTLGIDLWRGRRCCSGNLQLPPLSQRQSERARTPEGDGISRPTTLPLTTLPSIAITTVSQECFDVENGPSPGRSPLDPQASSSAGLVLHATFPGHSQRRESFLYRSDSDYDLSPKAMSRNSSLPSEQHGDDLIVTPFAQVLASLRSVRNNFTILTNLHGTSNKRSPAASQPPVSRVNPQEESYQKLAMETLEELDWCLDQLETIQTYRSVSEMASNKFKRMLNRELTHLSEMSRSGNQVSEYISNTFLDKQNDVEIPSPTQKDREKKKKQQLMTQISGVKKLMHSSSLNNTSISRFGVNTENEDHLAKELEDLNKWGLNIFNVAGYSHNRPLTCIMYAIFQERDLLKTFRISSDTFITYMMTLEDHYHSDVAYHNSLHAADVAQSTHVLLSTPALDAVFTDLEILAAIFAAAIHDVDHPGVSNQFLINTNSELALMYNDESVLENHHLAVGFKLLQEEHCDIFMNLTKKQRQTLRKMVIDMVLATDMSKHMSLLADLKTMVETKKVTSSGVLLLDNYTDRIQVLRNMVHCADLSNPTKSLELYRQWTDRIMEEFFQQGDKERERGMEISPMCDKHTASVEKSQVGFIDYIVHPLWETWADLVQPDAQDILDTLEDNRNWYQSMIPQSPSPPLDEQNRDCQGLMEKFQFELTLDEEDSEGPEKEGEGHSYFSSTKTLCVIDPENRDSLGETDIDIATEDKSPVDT
Method in brief: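 Live HEK293 cells with a modified cyclic nucleotide-gated (CNG) channel report intracellular cAMP via membrane-potential dye fluorescence (ex 535/em 590 nm). Endogenous PDE-IV was targeted. Compounds were tested at up to 22.9 uM final; RO 20-1724 100 uM served as control.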

CCCOC(=O)c1ccc(O)cc1
Potency [1]: inactive
Potency [2]: inactive
Potency [3]: inactive
outcome [4]: inactive
outcome [5]: inactive
outcome [6]: inactive
outcome [7]: inactive
Potency [8]: inactive
caspase-3 activation [9]: 1.99% and 0.213%

NO
outcome [10]: inactive

CC(=O)SCC[N+](C)(C)C
outcome [10]: inactive

CN=c1nc(-c2ccccc2)n(-c2ccccc2)s1
outcome [10]: inactive

O=C(Nc1cccc(C(=O)Nc2ccc(S(=O)(=O)O)c3cc(S(=O)(=O)O)cc(S(=O)(=O)O)c23)c1)Nc1cccc(C(=O)Nc2ccc(S(=O)(=O)O)c3cc(S(=O)(=O)O)cc(S(=O)(=O)O)c23)c1
outcome [10]: inactive

C[N+](C)(CCCCCC[N+](C)(C)CCCN1C(=O)c2cccc3cccc(c23)C1=O)CCCN1C(=O)c2cccc3cccc(c23)C1=O
outcome [10]: inactive

COc1ccccc1N1CCN(CCN(C(=O)c2ccc(I)cc2)c2ccccn2)CC1
outcome [10]: inactive

O=C(O)c1cc([N+](=O)[O-])ccc1NCCCc1ccccc1
outcome [10]: inactive

CN1CCc2cc(NC(=O)Nc3cccnc3)ccc21
outcome [10]: inactive

NCCCCCCCCCCN
outcome [10]: inactive

Cc1c(Nc2ncccc2C(=O)O)cccc1C(F)(F)F
outcome [10]: inactive

O=C1NC(O)=NC1(c1ccccc1)c1ccccc1
outcome [10]: inactive

COC1=C(OC)C(=O)c2ccccc2C1=O
outcome [10]: inactive

N#C/C(=C\c1ccc(O)c(O)c1)C(=O)c1ccc(O)c(O)c1
outcome [10]: inactive

O=C1C(SCCO)=C(SCCO)C(=O)c2ccccc21
outcome [10]: inactive

Clc1ccc(N2CCN(Cc3c[nH]c4ncccc34)CC2)cc1
outcome [10]: inactive

CN(C)c1nc(N)c(C(=O)N=C(N)N)nc1Cl
outcome [10]: inactive
